The antibiotic and cytotoxicity screens of Wong et al. (2023)
The campaign covered roughly 39,000 compounds. About 3,300 (8.5%) were called active. The full list was thinned out, with actives kept by preference.

The compounds below were run on HepG2 (assay: cytotoxicity call (relative viability < 0.9)). Settings: 10 µM.

Row | Compound | cytotoxicity call
1 | C[C@@H]1CN([C@@H](C)CO)C(=O)Cc2cc(NC(=O)CCCCCC(=O)Nc3ccccc3N)ccc2O[C@@H]1CN(C)C(=O)Nc1cccc2ccccc12 | inactive
2 | C[C@H](CO)N1C[C@H](C)[C@@H](CN(C)Cc2ccc(C(F)(F)F)cc2)Oc2c(NC(=O)Nc3ccc(C(F)(F)F)cc3)cccc2C1=O | inactive
3 | C[C@@H]1CN([C@H](C)CO)C(=O)c2cc(NC(=O)C3CCCCC3)ccc2O[C@H]1CN(C)Cc1ccc(C(F)(F)F)cc1 | inactive
4 | Cc1cc(C(=O)Nc2cccc3c2O[C@H](CN(C)S(=O)(=O)c2c(C)noc2C)[C@H](C)CN([C@H](C)CO)C3=O)n(C)n1 | inactive
5 | COc1ccc2c(c1)OCc1c-2oc2cc(OC)ccc12 | inactive
6 | CC(C)NC(=O)Nc1ccc2c(c1)CC(=O)N([C@@H](C)CO)C[C@H](C)[C@@H](CN(C)Cc1ccc3c(c1)OCO3)O2 | inactive
7 | Cc1noc(C)c1NC(=O)Nc1ccc2c(c1)C(=O)N([C@H](C)CO)C[C@H](C)[C@H](CN(C)C(=O)C1CCCCC1)OCCCC[C@H](C)O2 | inactive
8 | Cc1ccc(S(=O)(=O)Nc2ccc3c(c2)CC(=O)N([C@@H](C)CO)C[C@H](C)[C@H](CN(C)S(C)(=O)=O)O3)cc1 | inactive
9 | C[C@H](CO)N1C[C@H](C)[C@@H](CN(C)C(=O)Nc2cccc3ccccc23)Oc2ccc(NS(=O)(=O)c3cccs3)cc2C1=O | inactive
10 | COCC(=O)Nc1ccc2c(c1)C(=O)N(C)[C@@H]1CC[C@@H](CC(=O)NCc3ccc(OC)cc3)O[C@H]1CO2 | inactive
11 | C[C@@H]1CN([C@@H](C)CO)C(=O)c2cc(NC(=O)c3ccccc3)ccc2O[C@@H](C)CCCCO[C@@H]1CN(C)Cc1ccc2c(c1)OCO2 | inactive
12 | C[C@@H]1CN([C@H](C)CO)S(=O)(=O)c2ccc(C3=CCCC3)cc2O[C@H]1CN(C)C(=O)C1CCOCC1 | inactive
13 | O=C(N[C@@H](c1ccccc1)c1ccc2ccccc2n1)C1CCN(CCOc2ccc(Cl)cc2)CC1 | inactive
14 | C#CCN(O[C@@H](/C=C/[C@@H](O)Cc1ccccc1)C1CC1)[C@@H](Cc1ccc(-n2cc(COc3ccccc3/C=C(C)/C=C/C(=O)NO)nn2)cc1)C(=O)OC | inactive
15 | C[C@@H]1CN([C@H](C)CO)C(=O)c2cc(NC(=O)Nc3ccc(F)cc3)ccc2O[C@@H](C)CCCCO[C@@H]1CN(C)Cc1ccc(C(F)(F)F)cc1 | inactive
16 | C[C@@H]1CN([C@H](C)CO)C(=O)c2cccc(NS(=O)(=O)c3cccs3)c2O[C@@H]1CN(C)S(=O)(=O)c1ccc(F)cc1 | inactive
17 | C[C@@H]1CN([C@H](C)CO)S(=O)(=O)c2ccc(-c3ccccc3F)cc2O[C@@H]1CN(C)Cc1cncnc1 | inactive
18 | COc1ccc(NC(=O)Nc2ccc3c(c2)C(=O)N([C@@H](C)CO)C[C@@H](C)[C@@H](CN(C)S(=O)(=O)c2ccc(C)cc2)OCCCC[C@@H](C)O3)cc1 | inactive
19 | Nc1ccc(Cl)nn1 | inactive
20 | C[C@H]1CN([C@@H](C)CO)C(=O)c2cc(NC(=O)Nc3cccc4ccccc34)ccc2O[C@@H]1CN(C)Cc1ccncc1 | inactive

Row | Compound | cytotoxicity call
21 | CNC[C@H]1Oc2ccc(NS(=O)(=O)c3cn(C)cn3)cc2C(=O)N([C@@H](C)CO)C[C@H]1C | inactive
22 | C[C@@H]1CCCCO[C@H](CN(C)C(=O)Nc2cccc3ccccc23)[C@H](C)CN([C@H](C)CO)C(=O)c2cc(NC(=O)Cc3ccccc3)ccc2O1 | active
23 | O=C(C[C@@H]1C[C@@H]2c3cc(NS(=O)(=O)c4ccc(F)cc4)ccc3O[C@@H]2[C@H](CO)O1)NCc1ccncc1 | inactive
24 | O=C(C[C@@H]1CC[C@@H]2[C@H](COC[C@@H](O)CN2C(=O)Nc2ccc(Cl)cc2)O1)NC1Cc2ccccc2C1 | active
25 | C[C@H]1CN([C@@H](C)CO)C(=O)c2cc(C#CCc3ccccc3)cnc2O[C@H]1CN(C)C(=O)Cc1cccnc1 | inactive
26 | COc1ccc2c3c([nH]c2c1)[C@@H](CO)N(C[C@]13CCN(CCc2ccccc2)CC1)C(=O)CN1CCOCC1 | inactive
27 | C[C@H](CO)N1C[C@H](C)[C@@H](CN(C)S(=O)(=O)c2cccs2)Oc2ccc(NS(C)(=O)=O)cc2CC1=O | inactive
28 | COc1ccc(C#Cc2ccc3c(c2)O[C@H](CN(C)C(C)=O)[C@@H](C)CN([C@@H](C)CO)S3(=O)=O)cc1 | inactive
29 | O=C(C[C@H]1CC[C@H]2[C@@H](COC[C@H](O)CN2C(=O)Nc2ccc(Cl)cc2)O1)NCCc1ccncc1 | inactive
30 | COc1ccc(S(=O)(=O)N(C)C[C@H]2Oc3c(NC(=O)c4ccncc4)cccc3C(=O)N([C@H](C)CO)C[C@H]2C)cc1 | inactive
31 | CN1CCN(C(=O)C[C@@H]2CC[C@@H](NC(=O)Cc3ccccn3)[C@@H](CO)O2)CC1 | inactive
32 | Cc1noc(C)c1S(=O)(=O)N(C)C[C@@H]1OCCCC[C@H](C)Oc2ccc(NS(C)(=O)=O)cc2C(=O)N([C@@H](C)CO)C[C@H]1C | inactive
33 | O=P(O)(O)CN1CCN(CP(=O)(O)O)CCN(CP(=O)(O)O)CCN(CP(=O)(O)O)CC1 | inactive
34 | C[C@@H]1CN([C@H](C)CO)C(=O)c2cc(NC(=O)Cc3cn(C)c4ccccc34)ccc2O[C@H]1CN(C)Cc1ccc(-c2ccccc2)cc1 | inactive
35 | C[C@H](CO)N1C[C@H](C)[C@@H](CN(C)CC2CCCCC2)OCCCC[C@H](C)Oc2ccc(NC(=O)Nc3ccc(F)cc3)cc2C1=O | active
36 | COc1ccc(CNC(=O)C[C@H]2C[C@@H]3c4cc(NS(=O)(=O)c5ccc(F)cc5)ccc4O[C@@H]3[C@@H](CO)O2)cc1 | inactive
37 | CCc1nc2c(OCC(=O)c3ccc(Cl)cc3Cl)cccn2c1N(C)C(=O)COc1ccccc1 | active
38 | C[C@H](CO)N1C[C@H](C)[C@H](CN(C)Cc2ccc(C(F)(F)F)cc2)Oc2ccc(NC(=O)Cc3cn(C)c4ccccc34)cc2CC1=O | inactive
39 | C[C@@H]1CCCCO[C@@H](CN(C)Cc2ccncc2)[C@H](C)CN([C@H](C)CO)C(=O)c2cc(NC(=O)Nc3ccc(C(F)(F)F)cc3)ccc2O1 | active
40 | COc1cccc(NC(=O)N2C[C@H](O)COC[C@@H]3O[C@@H](CC(=O)NCCCN4CCOCC4)CC[C@H]32)c1 | inactive
